# In the library only some 1.3% were active in any assay of this set; here they are far more common.
# PME-1 primary: blocks human protein phosphatase methylesterase 1; Q9Y570; recombinant PME-1, FP-Rh probe fluorescence polarization; inhibition, % at 5.9 µM; 320,000 tested, 0.53% active;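 active = inhibition above the campaign mean of all compounds plus 3 SD, cut at about 26% in these data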;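 note: competitive labeling of PME-1 active site by serine hydrolase directed probe; 0% = PME-1 with DMSO and 100% = wells lacking PME-1 enzyme; inhibitors block probe labeling so polarization falls and inhibition rises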
# LYPLA2 counter: counter-screen for PME1 inhibitors: inhibitors of human LYPLA2. AID 2177. 320,000 tested, 0.38% active. O95372. inhibition, % at 5.9 µM. recombinant LYPLA2, FP-Rh probe fluorescence polarization;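 active = inhibition above the screen-wide mean plus 3 SD, limit set per campaign, cut at about 26% in these data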;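 note: 0% = LYPLA2 with DMSO and 100% = wells lacking LYPLA2 enzyme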
# PREPL inhibitor: inhibits the human prolyl oligopeptidase-like enzyme; 320,000 tested, 0.68% active; recombinant PREPL, fluorescence polarization activity-based probe; AID 2751; inhibition, % at 5.96 µM; Q4J6C6; in the data active = inhibition above about 43%;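 note: 0% = enzyme with DMSO and 100% = wells lacking enzyme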
# Fam108B counter: counter-screen for RBBP9 inhibitors: inhibitors of mouse Fam108B | recombinant Fam108B, FP-Rh probe fluorescence polarization | AID 1947 | inhibition, % at 9.51 µM | 300,000 tested, 0.33% active;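 active = inhibition above the screen mean inhibition plus 3 SD, computed separately per campaign, cut at about 18% in these data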;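 note: inhibitors lower polarization as less probe binds the enzyme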
# LYPLA1 inh: blocks human lysophospholipase 1, a PME1 counter-screen; O75608; recombinant LYPLA1, FP-Rh probe fluorescence polarization; inhibition, % at 5.9 µM; 320,000 tested, 0.16% active; AID 2174;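 active = inhibition above the mean of all tested compounds plus 3 SD, set per campaign, cut at about 14% in these data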;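 note: inhibitors block serine hydrolase probe labeling of LYPLA1 so polarization falls; 0% = enzyme with DMSO and 100% = wells lacking LYPLA1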
# Target sequence (O75608 whole entry, looked up): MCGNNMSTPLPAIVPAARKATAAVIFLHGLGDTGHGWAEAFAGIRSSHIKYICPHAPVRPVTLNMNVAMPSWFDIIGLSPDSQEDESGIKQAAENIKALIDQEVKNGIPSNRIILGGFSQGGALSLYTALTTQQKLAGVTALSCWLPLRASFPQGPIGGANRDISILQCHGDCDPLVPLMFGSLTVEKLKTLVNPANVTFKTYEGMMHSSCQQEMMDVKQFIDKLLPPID
# * marks the source's active call; other numbers are inactive results; · = not tested or not shown.
SMILES,PME-1 primary,LYPLA2 counter,PREPL inhibitor,Fam108B counter,LYPLA1 inh
O=c1nc(/C=C/c2cc([N+](=O)[O-])ccc2Cl)cc(C(F)(F)F)[nH]1,27*,5,8,8,-2
CCn1nc(C)c(CNC(=O)Nc2ccccc2C(=O)OC)c1C,-9,-3,6,-3,0
COc1ccc(CC(=O)OC(C)C(=O)Nc2c(C)n(C)n(-c3ccccc3)c2=O)cc1OC (centres undefined),·,·,8,·,·
COc1ccc(F)cc1S(=O)(=O)NCC1CCCO1 (centres undefined),-3,17,6,-3,3
Cc1ccc(S(=O)(=O)N2[C@@H](c3cccc(Cl)c3)C(C(=O)O)=CC[C@H]2c2ccc3c(c2)OCO3)cc1,-3,-3,6,-3,-2
O=C(Nc1c2c(nn1-c1cccc(Cl)c1)CS(=O)(=O)C2)c1ccco1,2,5,9,1,4
CC(C)Oc1ccc(S(=O)(=O)N2CCCCC2)cc1NC(=O)CN1C(=O)NC(C)(c2ccccc2)C1=O (centres undefined),39*,5,3,1,1
CC1=C([N+](=O)[O-])C(c2cccc(Br)c2)C2=C(N1)c1ccccc1C2=O (centres undefined),33*,7,24,15,-12
Cc1oc(-c2ccc(Cl)cc2)nc1CS(=O)CC(=O)NC1CCCCC1 (centres undefined),2,7,6,1,4
Cc1ccc2c(c1)C1C=CCC1C(C(=O)O)N2 (centres undefined),14,5,22,46*,-8
Cc1nc(C(=O)NC2CCCCC2)sc1C1(C)CC(c2cccnc2)=NO1 (centres undefined),2,26*,5,-5,-3
O=C(CNc1cccc2ccccc12)N/N=C/C(Br)=C/c1ccccc1,27*,-3,24,8,-8
COc1ccc(-c2cc(-c3ccc(C)cc3)n[nH]2)c(O)c1,47*,-6,-1,5,-8
Cc1ccc(N/N=C2\CS(=O)(=O)N(C)c3ccsc32)cc1,7,1,72*,7,-5
Cc1ccc(Cl)cc1N1CCN(C(=O)Cc2ccc(-n3c(=O)[nH]c4ccsc4c3=O)cc2)CC1,4,34*,-5,6,2
Cn1c(C2CCCCC2)nc2ccccc21,0,-1,-11,0,-1
Cc1ccc(S(=O)(=O)N2CCN(C(=O)Cn3cnc4c3c(=O)n(C)c(=O)n4C)CC2)cc1C,42*,-3,6,·,1
Cc1ccc2nc(CSc3nc(C)cc(C)c3C#N)[nH]c2c1,10,-7,58*,7,2
Nc1c(C(=O)Nc2ccccc2)sc2nc(-c3ccco3)ccc12,56*,2,17,4,-11
Nc1c(C(=O)Nc2nc3ccccc3s2)sc2nc(-c3cccs3)ccc12,34*,-6,10,8,-13
Cc1[nH]nc(SCC(=O)NC2CCCCC2)c1[N+](=O)[O-],-1,-4,0,0,-2
N#Cc1ccc(/C=N/NC(=S)Nc2ccc(S(=O)(=O)N3CCOCC3)cc2)cc1,-1,4,10,-1,0
Cc1noc(C)c1NC(=O)Nc1ccc2c(c1)C(=O)N([C@@H](C)CO)C[C@@H](C)[C@@H](CN(C)Cc1ccc3c(c1)OCO3)O2,·,·,15,·,·
Cc1cc(C)c2[nH]c(O)c(N=NC3=NC(=O)CS3)c2c1,28*,-2,13,5,3
CC1=C([N+](=O)[O-])C(c2ccccc2Cl)NC(=O)N1C (centres undefined),-1,-1,-3,-1,0
SMILES,PME-1 primary,LYPLA2 counter,PREPL inhibitor,Fam108B counter,LYPLA1 inh
COc1ccccc1-c1nnc(C2CCN(S(=O)(=O)c3cccc([N+](=O)[O-])c3)CC2)o1,0,20,11,1,2
COc1ccc(N2CCN(C(=O)CCNS(=O)(=O)c3cccs3)CC2)cc1,0,10,6,-6,1
CC(Sc1nnc(-c2ccncc2)n1C)C(=O)Nc1nccs1 (centres undefined),2,-1,-1,-3,0
COc1cc(/C=N/Nc2nc3ccccc3s2)ccc1OC(=O)c1ccccc1F,18,5,33,3,-12
COC(=O)Cc1cc(=O)n2c(nc3ccccc32)[nH]1,5,2,-4,0,-1
COC(=O)CCC(=O)OC1(C)C(=O)C2=CN(Cc3ccco3)C(c3ccc(OC)cc3)=CC2=C(Br)C1=O (centres undefined),0,-8,8,6,-9
COc1cccc(N=Nc2c(=O)[nH]n3c(=O)c4c([nH]c23)CCC4)c1,36*,-3,4,5,3
O=C(O)c1ccc(N/N=C/c2ccc(OC(=O)c3ccccc3Cl)cc2)cc1,18,26*,32,17,0

# Screening results as filed in PubChem.
